The sample as a whole holds a higher share of hits than the screen did.
RGS4 inhibitor: human RGS4 inhibition. P49798. Transcreener GDP fluorescence polarization, RGS4-accelerated GTP hydrolysis. Potency, µM (top dose mostly 114 µM), most hits filed as inhibitors. 390,000 compounds, 0.039% hits; also: nearly all actives have a fitted effect of over 75% in size
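MLSMR compounds (23 nl, pin-transferred) preincubated 10 min at room temperature with a 500nM (2x) first reagent, then RGS4 at 900nM (2x) plus Transcreener GDP mix added; fluorescence polarization (620/688 nm) read before and after 90 min at 30 °C.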
CXXC DNA block: blocks binding of human MLL CXXC domain to DNA; MLL-CXXC / FITC-HOXA9 DNA fluorescence polarization; 290,000 compounds, 0.037% hits; Potency, µM (highest dose often 115 µM), actives largely listed as inhibitors; Q03164; active = well fitted inhibition curve with a large enough effect in the polarisation, with a control signal flat, not every such curve was filed as active; inconclusive = small, poorly fitted or top-dose-only effect, or effect the other way, or a change in a side signal; inactive = no such curve, though single readings can be large or run the other way; the % refers to the polarisation
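Purified MLL-CXXC (added from a 7 uM solution) was preincubated 5 min at ambient with pinned compounds in 50 mM Tris-HCl pH 7.5, 50 mM NaCl, 1 mM DTT, 0.05% BSA. Fluorescein-labeled HOX-A9 DNA (50 nM solution) followed, 30 min, then polarization read.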
Menin-MLL FL inh: displaces fluorescein MLL peptide from human menin | 290,000 tested, under 10 active | Fluorescence polarization, fluorescein-MLL peptide displacement from menin | FP activity change, % at 61.4 µM | AID 1766; active = well fitted curve in the direction sought with a large enough effect in the polarisation, not every such curve was filed as active; inconclusive = small, poorly fitted or top-dose-only effect, or effect the other way, or a change in a side signal; inactive = no such curve, though single readings can be large or run the other way; the % refers to the polarisation
Menin MLL FP TR: menin-MLL binding inhibition, Texas Red mutant peptide; AID 1768; 270,000 compounds, 0.23% hits; Menin + Texas Red MLL mutant peptide, fluorescence polarization; O00255; Potency, µM (highest dose often 61.6 µM), most hits filed as inhibitors; active = well fitted inhibition curve with a large enough effect in the polarisation, with a control signal flat, not every such curve was filed as active; inconclusive = small, poorly fitted or top-dose-only effect, or effect the other way, or a change in a side signal; inactive = no such curve, though single readings can be large or run the other way; the % refers to the polarisation
TSG101-PTAP inh: blocks PTAP/TSG101 interaction to inhibit HIV-1 budding; 340,000 tested, under 10 active; Q99816; AID 493005; Potency, µM (titrated, usually from 115 µM), actives largely listed as inhibitors; Fluorescence polarization, FITC-PTAP peptide / Tsg101 binding; active = well fitted inhibition curve with a large enough effect in the main read-out, with a control signal flat, not every such curve was filed as active; inconclusive = small, poorly fitted or top-dose-only effect, or effect the other way, or a change in a side signal; inactive = no such curve, though single readings can be large or run the other way
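Tsg101 binding domain (10 uM final) was mixed with compound and a FITC-labeled PTAP peptide (50 nM final) in HEPES pH 7.5 buffer with NaCl, Tween 20, EDTA and TCEP; fluorescence polarization was read after 20 min at r.t.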
ERG Ets-DNA blk: ERG Ets/DNA interaction inhibition. Potency, µM (highest dose often 76.9 µM), usual class: inhibitors. fluorescence polarization, His-ERG Ets domain / labelled DNA. AID 624246. 370,000 compounds, 0.028% hits. P11308; active = well fitted inhibition curve with a large enough effect in the polarisation, with a control signal flat; inconclusive = small, poorly fitted or top-dose-only effect, or effect the other way, or a change in a side signal; inactive = no such curve, though single readings can be large or run the other way; the % refers to the polarisation;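 also: polarization taken with two DNA probes labelled with fluorescein and Texas red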
Target sequence (P11308 whole entry, looked up, the tested form may be a part): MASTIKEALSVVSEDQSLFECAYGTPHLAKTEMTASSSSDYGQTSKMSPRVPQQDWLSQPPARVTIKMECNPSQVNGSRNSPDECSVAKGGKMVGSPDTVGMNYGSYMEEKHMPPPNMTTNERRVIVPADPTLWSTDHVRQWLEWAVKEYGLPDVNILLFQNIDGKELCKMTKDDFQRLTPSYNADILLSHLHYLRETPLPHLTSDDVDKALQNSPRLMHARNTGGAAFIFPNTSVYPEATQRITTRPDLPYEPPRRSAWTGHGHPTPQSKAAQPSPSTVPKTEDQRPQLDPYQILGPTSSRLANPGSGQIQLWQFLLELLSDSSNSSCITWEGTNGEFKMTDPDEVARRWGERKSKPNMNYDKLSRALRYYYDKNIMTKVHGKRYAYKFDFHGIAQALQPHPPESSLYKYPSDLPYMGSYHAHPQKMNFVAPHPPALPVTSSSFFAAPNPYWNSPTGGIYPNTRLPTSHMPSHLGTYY
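His-tagged ERG Ets domain (1 uM in the protein solution; 300mM KCl, 50mM Tris-HCl, 1mM EDTA, 1mM DTT, pH 7.5) received compound, then a probe mix of 5 nM fluorescein-DNA and 100nM Texas-615-DNA. Fluorescence polarization was read for both dyes.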
MLL CXXC FP-Fl: disrupts human MLL CXXC domain binding to DNA | shares compounds with CXXC DNA block | MLL CXXC-DNA binding, fluorescein FP | Potency, µM (titrated, usually from 345 µM), hits mostly inhibitors | 200 compounds, 70% hits; also: nearly all actives have a fitted effect of over 80% in size
MLL CXXC FP-TR: disrupts human MLL CXXC domain binding to DNA, Texas Red; AID 624161; Potency, µM (doses to about 345 µM), actives largely listed as inhibitors; 200 compounds, 40% hits; MLL CXXC-DNA binding, Texas Red fluorescence polarization; shares compounds with CXXC DNA block; also: nearly all actives have a fitted effect of over 75% in size
MLL CXXC HTRF: inhibitors of human MLL CXXC domain-DNA interaction, HTRF format | shares compounds with CXXC DNA block | MLL CXXC-DNA binding, HTRF, biochemical | Potency, µM (highest dose often 172 µM), actives largely listed as inhibitors | 210 compounds, 30% hits | AID 624162; also: nearly all actives have a fitted effect of over 80% in size
Each line names hits and unclear results; the compound was inactive in the other large screens (follow-up assays come after a bar, where shown). Unless noted, calls follow the shape of the dose curve; as a rule, active = well fitted inhibition curve with a large enough effect; inconclusive = small, poorly fitted or top-dose-only effect; inactive = no such curve, though single readings can be large or run the other way.

Nc1cc2c3c(cccc3c1)C(=O)N(CCN1CCCC1)C2=O	CXXC DNA block 7.94µM, Menin-MLL FL inh inconclusive | MLL CXXC FP-Fl 142µM | MLL CXXC FP-TR inconclusive | MLL CXXC HTRF inactive
CC(O)[C@@H]1NC(=O)[C@H](CCCN)NC(=O)[C@@H](Cc2c[nH]c3ccccc23)NC(=O)[C@H](Cc2ccc(O)cc2)NC(=O)[C@@H](NC(=O)[C@H](N)Cc2ccccc2)CSSC(C)(C)C(C(=O)N[C@H](C(N)=O)[C@@H](C)O)NC1=O (stereo not given in full)	none (no result: RGS4 inhibitor, CXXC DNA block, TSG101-PTAP inh, ERG Ets-DNA blk)
COc1ccc(OC)c(C2=Nn3c(nnc3-c3cc(OC)ccc3OC)SC2)c1	Menin-MLL FL inh inconclusive (no result: RGS4 inhibitor, CXXC DNA block, TSG101-PTAP inh, ERG Ets-DNA blk)
COCCCNC(=S)NNC(=O)c1cc(Cl)c(O)c(Cl)c1	CXXC DNA block inconclusive (no result: Menin MLL FP TR) | MLL CXXC HTRF inactive
CC(C)C(=O)Nc1c(-c2ccc(Cl)cc2)c(=O)c2ccccc2n1C	CXXC DNA block inconclusive | MLL CXXC FP-Fl inconclusive | MLL CXXC FP-TR inactive | MLL CXXC HTRF inactive

Screening data from PubChem BioAssay.
